Source: PubChem BioAssay
Active and inactive are the calls of the source.

Experiments:
[1] = anti-His antibody binders, primary screen, artefact control for SMM control protein annotation, biochemical, small-molecule microarray, 635 nm fluorescence (AID 1128); conditions: anti-His Alexa647 antibody binding, higher = more signal;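 also: score merges feature fluorescence with signal-to-noise for each printed compound spot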
[2] = test system: Human papillomavirus type 1a E7 protein (residues 1-88); assay: HPV1a E7 small-molecule binders, primary screen, biochemical, small-molecule microarray, residues 1-88, 635 nm (AID 1129); conditions: small-molecule microarray binding, fluorescence 635 nm; higher = more signal
[3] = target: Focal adhesion kinase 1 (Homo sapiens) (UniProt Q05397); assay: small-molecule microarray binders of FAK, primary screen, biochemical, 635/667 nm fluorescence, BSA, DTT (AID 1130); conditions: PTK2 binding, 635 nm fluorescence, higher = more signal;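 also: composite of spot emission at 667 nm and signal to noise over triplicate slides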
[4] = test system: Fibrinogen (Alexa647-labelled); assay: fibrinogen binders on compound microarrays, profiling panel, artefact control for SMM control-protein annotation, biochemical, small-molecule microarray, 635/667 nm fluorescence (AID 1131); conditions: fibrinogen-A647 binding fluorescence, higher = more signal;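 also: z-score merges 667 nm fluorescence with per-spot signal-to-noise over triplicate slides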
[5] = target: Follistatin (Homo sapiens) (UniProt P19883); assay: follistatin binders on small-molecule microarrays, primary screen, biochemical, small-molecule microarray, 635/667 nm fluorescence (AID 1132); conditions: FST binding, 635 nm fluorescence, higher = more signal
[6] = target: Fibroblast growth factor 2 (Homo sapiens) (UniProt P09038); assay: FGF2 binders on small-molecule microarrays, primary screen, biochemical, small-molecule microarray, 635/667 nm fluorescence (AID 1133); conditions: small-molecule microarray binding, FGF2, fluorescence 635/667; higher = more signal
[7] = mitochondrial membrane potential change in A549 cells, profiling panel, cell-based, JC-1 fluorescence, basal, 24 h, 100 nL (AID 1138); conditions: higher = more signal;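 also: A549 lung adenocarcinoma cells under basal conditions with no added stimulus; test concentration not given here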
Lefty1 = Lefty1 binders on small-molecule microarrays, primary screen, biochemical, small-molecule microarray, 635/667 nm fluorescence (AID 1139); conditions: small-molecule microarray binding, fluorescence 635/667; higher = more signal
[8] = test system: wheat germ agglutinin (Triticum aestivum), Alexa647-labelled; assay: wheat germ agglutinin binders on compound microarrays, profiling panel, artefact control for SMM control-protein annotation, biochemical, small-molecule microarray, 635/667 nm fluorescence (AID 1140); conditions: WGA-A647 binding, 635 nm fluorescence, higher = more signal;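 also: score merges 667 nm feature emission with signal to noise over triplicate slides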
[9] = target: Luciferin 4-monooxygenase (Photinus pyralis) (UniProt P08659); assay: firefly luciferase enzyme inhibitors, primary screen, biochemical, luminescence, purified enzyme, 2006 set (AID 1141); conditions: SteadyGlo luminescence, 30 min, higher = more signal, called active from +8 up or from −8 down;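 also: cell-free assay with purified firefly luciferase at 100 ng per well in PBS; test concentration not given here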
Sequence of Luciferin 4-monooxygenase (Photinus pyralis) (P08659 whole entry, looked up): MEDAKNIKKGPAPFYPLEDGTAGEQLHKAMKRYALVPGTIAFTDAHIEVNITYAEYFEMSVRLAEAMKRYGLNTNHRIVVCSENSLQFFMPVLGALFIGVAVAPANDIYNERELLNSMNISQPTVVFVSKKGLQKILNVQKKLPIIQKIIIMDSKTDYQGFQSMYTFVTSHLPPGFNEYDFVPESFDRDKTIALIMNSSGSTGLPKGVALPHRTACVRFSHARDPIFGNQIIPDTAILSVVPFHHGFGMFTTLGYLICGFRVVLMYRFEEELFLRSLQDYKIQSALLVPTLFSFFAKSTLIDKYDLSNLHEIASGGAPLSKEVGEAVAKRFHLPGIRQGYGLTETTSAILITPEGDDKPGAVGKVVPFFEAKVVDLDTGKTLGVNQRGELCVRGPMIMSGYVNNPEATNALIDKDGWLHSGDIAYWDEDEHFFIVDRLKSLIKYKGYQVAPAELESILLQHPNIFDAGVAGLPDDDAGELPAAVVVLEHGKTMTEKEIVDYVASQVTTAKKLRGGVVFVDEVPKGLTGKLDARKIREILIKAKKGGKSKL

Sequence of Follistatin (Homo sapiens) (P19883 whole entry, looked up): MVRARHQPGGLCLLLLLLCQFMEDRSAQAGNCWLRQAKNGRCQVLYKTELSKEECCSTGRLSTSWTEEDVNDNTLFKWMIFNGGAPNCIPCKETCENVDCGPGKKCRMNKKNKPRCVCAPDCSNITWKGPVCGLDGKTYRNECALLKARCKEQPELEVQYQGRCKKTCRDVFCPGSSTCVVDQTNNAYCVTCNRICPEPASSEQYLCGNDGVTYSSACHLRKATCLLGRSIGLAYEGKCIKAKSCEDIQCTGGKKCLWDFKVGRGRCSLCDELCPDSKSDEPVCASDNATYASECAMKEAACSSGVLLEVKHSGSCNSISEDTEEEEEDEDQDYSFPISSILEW
Sequence of Focal adhesion kinase 1 (Homo sapiens) (Q05397 whole entry, looked up): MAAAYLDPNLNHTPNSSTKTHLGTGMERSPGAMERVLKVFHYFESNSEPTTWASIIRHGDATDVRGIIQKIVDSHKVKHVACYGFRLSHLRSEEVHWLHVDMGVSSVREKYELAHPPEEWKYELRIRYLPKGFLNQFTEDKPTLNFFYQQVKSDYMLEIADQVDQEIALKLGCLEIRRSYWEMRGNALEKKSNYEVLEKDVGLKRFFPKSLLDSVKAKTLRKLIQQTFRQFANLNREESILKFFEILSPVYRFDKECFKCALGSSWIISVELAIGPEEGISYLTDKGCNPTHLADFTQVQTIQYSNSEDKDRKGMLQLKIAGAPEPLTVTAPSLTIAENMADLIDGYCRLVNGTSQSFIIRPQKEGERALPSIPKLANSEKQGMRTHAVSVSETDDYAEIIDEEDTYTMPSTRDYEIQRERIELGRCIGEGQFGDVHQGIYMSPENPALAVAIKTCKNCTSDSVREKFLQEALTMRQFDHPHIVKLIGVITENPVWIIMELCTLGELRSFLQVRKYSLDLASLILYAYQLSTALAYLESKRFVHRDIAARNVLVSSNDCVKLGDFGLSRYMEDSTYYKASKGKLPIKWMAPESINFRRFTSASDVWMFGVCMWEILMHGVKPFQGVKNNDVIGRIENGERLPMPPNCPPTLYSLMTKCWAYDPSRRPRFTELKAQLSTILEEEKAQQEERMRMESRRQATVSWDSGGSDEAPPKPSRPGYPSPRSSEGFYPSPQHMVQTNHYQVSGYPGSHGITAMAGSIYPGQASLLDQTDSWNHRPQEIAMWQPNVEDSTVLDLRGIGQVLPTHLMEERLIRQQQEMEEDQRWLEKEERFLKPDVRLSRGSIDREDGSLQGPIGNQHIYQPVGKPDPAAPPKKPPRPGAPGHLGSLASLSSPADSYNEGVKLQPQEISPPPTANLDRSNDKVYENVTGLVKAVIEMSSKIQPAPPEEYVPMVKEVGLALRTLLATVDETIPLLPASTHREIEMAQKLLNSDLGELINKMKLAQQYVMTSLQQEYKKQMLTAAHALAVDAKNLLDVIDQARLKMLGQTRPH
Sequence of Fibroblast growth factor 2 (Homo sapiens) (P09038 whole entry, looked up): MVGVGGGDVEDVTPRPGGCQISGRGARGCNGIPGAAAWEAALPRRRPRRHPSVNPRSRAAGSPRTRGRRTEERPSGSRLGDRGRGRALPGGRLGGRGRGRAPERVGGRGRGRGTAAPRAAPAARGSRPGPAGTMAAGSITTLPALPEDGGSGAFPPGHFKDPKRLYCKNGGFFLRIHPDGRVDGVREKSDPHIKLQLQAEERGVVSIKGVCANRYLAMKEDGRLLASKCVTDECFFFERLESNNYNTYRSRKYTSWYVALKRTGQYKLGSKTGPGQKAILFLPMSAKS

Row | Compound | composite z-score [1] | composite z-score [2] | composite z-score [3] | composite z-score [4] | composite z-score [5] | composite z-score [6] | z-score [7] | composite z-score (Lefty1) | composite z-score [8] | z-score [9]
1 | C=C(COC)/C(=C/C[C@H](OC(=O)c1ccncc1)c1ccc(OCCO)cc1)c1cnc2ccccc2c1 | 1.96 | 1.2 | 0.111 | 0.967 | 1.38 | 1.02 | -0.0174 | 1.33 | 1.47 | -1.34 (inactive)
2 | COc1ccc(C(O)C2C=CC3C(=O)N(c4ccccc4)C(=O)C3N2Nc2ccccc2F)cc1OCc1ccccc1 (stereo not given) | 0.981 | 1.22 | 1.37 | 0.991 | 0.634 | -0.179 | 0.383 | -0.454 | 1.18 | -0.237 (inactive)
3 | [N-]=[N+]=Nc1ccccc1C[C@]1(C(=O)NCC(O)CO)N=C(c2ccc(OCCCO)cc2)O[C@H]1c1ccccc1N=[N+]=[N-] (stereo not given in full) | 1.58 | -0.212 | 0.0567 | 0.578 | -0.332 | -0.83 | 0.0494 | -0.435 | 0.543 | -3.26 (inactive)
4 | COc1ccc(C(=O)O[C@H]2CC[C@]3(C)C4=C(CCC3C2(C)C)[C@]2(C)CC[C@H]([C@H](C)CCCC(C)C)[C@@]2(C)CC4)cc1 (stereo not given in full) | 0.541 | 0.607 | -0.0307 | 0.206 | 0.625 | 0.483 | 1.41 | 0.493 | 0.103 | -0.384 (inactive)
5 | COc1cc2c(cc1O)C(C1CC1)N(Cc1cc3c(cc1Br)OCO3)CC2 (stereo not given) | -1.4 | -0.603 | -0.629 | -0.736 | -0.774 | -0.746 | -0.721 | -1.01 | -0.503 | -0.0849 (inactive)
6 | COC(=O)[C@@]1(Cc2ccccc2)[C@H]2c3cc(C(=O)N4CCCC4)n(Cc4nc5ccccc5[nH]4)c3C[C@H]2CN1C(=O)c1ccccc1 | 2.51 | 1.24 | 1.22 | 0.656 | 1.11 | -0.297 | 1.05 | -0.931 | 0.726 | 1.5 (inactive)
7 | CC1CC/C=C\[C@H]2OC34C=CCN(C(C)(C)C)C(=O)[C@H]3N(CCCCCCO)C(=O)[C@@H]4C2C(=O)O1 (stereo not given in full) | 1.65 | -0.572 | -0.61 | -0.988 | -0.49 | -0.635 | 0.699 | -0.349 | -0.872 | -0.939 (inactive)
